# Where “and” joins values, the source holds several entries; their conditions need not be identical. Equal values may be shown once. Inconclusive results are not listed. Entries that show only a call come without a potency. Calls of active or inactive are those of the source. Unless noted, calls come from the whole dose curve. Numbered stars: 1 amine (or outer) side, 2 acyl side, 3 side chain; on linkers, the order of the positions; unused ones are H or OH. Bridge positions count the residues as written; N and C are the ends. Square brackets hold non-standard residues; d marks the D form. Peptide text beside a SMILES is read from it. * marks the point of attachment. ξ: configuration not given here. pTerphenylCO(4''-OnC5H11) = CCCCCOc1ccc(-c2ccc(-c3ccc(C(=O)*)cc3)cc2)cc1; ξOrn(4,5-diOH) = O=C(C(CC(O)C(O)N[*:3])N[*:1])[*:2]; ξhTyr(βξ-OH,γξ-OH) = NC(C(=O)O)C(O)C(O)c1ccc(O)cc1; ξPro(3ξ-OH,4ξ-Me) = CC1CNC(C(=O)O)C1O; Hyp = O=C(O)[CH]1C[CH](O)CN1
# Assays:
# [1] = Primary qHTS for inhibitors of SARS-S pseudo-typed particle cell entry (AID 1479145); conditions: outcome: dose series up to 57.1 µM unless noted; note: nearly all actives have a fitted effect of over 45% in size
# [2] = Primary qHTS for Vero E6 cytotoxicity: counterscreen for inhibitors of SARS-S pseudo-typed particle cell entry (AID 1479150); conditions: outcome: dose series up to 57.1 µM unless noted
# [3] = Cytotoxicity counterscreen for inhibitors of SARS-CoV-2 cell entry (AID 1645845); conditions: outcome: dose series up to 57.1 µM unless noted; note: nearly all actives have a fitted effect of over 50% in size
# Summary of the method: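 Counterscreen run in the same HEK293-ACE2 line as the pseudotyped-particle entry assay, without particles. Viability after 48 h at 37 C was read as ATP luminescence, scaled between cell-containing and cell-free wells.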
# [4] = Primary qHTS for Huh7 cytotoxicity: counterscreen for inhibitors of MERS-S pseudotyped particle cell entry (AID 1479147); conditions: outcome: dose series up to 57.1 µM unless noted
# [5] = Primary qHTS for inhibitors of MERS-S pseudo-typed particle cell entry (AID 1479149); conditions: outcome: dose series up to 57.1 µM unless noted; note: nearly all actives have a fitted effect of over 60% in size; note: potency is the fitted concentration of half-maximal effect
# [6] = Confirmatory qHTS for VERO E6 Cytotoxicity Assay: Counterscreen for SARS-CoV-2 CPE Assay (AID 1508605); note: nearly all actives have a fitted effect of over 60% in size
# [7] = Primary qHTS to identify inhibitors of SARS-CoV-2 cell entry (AID 1645846); conditions: SARS-CoV-2 pseudovirus cell entry assay, luminescence; activity change, negative = inhibition: at 57.1 µM (top of the series) unless noted; note: nearly all actives have a fitted effect of over 45% in size
# Summary of the method: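 HEK293 cells stably expressing human ACE2, pre-treated 1 h with compound, then infected with MLV particles pseudotyped with Wuhan-Hu-1 spike (C-terminal 19-aa truncation). Luciferase luminescence after 48 h at 37 °C, normalised to spike PP and bald PP.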
# [8] = target: Glutathione peroxidase 1 (Homo sapiens) (UniProt P07203); test: Primary qHTS Assay for Inhibitors of Recombinant Selenoprotein Glutathione Peroxidase 1 (GPX1) (AID 1845191; active = well fitted curve in the direction sought with a large enough effect; an effect the other way counts as inactive or inconclusive; note: nearly all actives have a fitted effect of over 65% in size)
# Summary of the method: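 GR-coupled readout: NADPH consumption tracked by fluorescence, ex 340/em 450 nm, at t=0 and after 15 min at RT. Final mix 10 nM GPX1, 1 mM GSH, 0.5 mM CHP, 0.5 mM NADPH, 100 nM GR, 0.01% BSA, following 30 min enzyme–compound preincubation.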
# [9] = target: Phospholipid hydroperoxide glutathione peroxidase GPX4 (Homo sapiens) (UniProt P36969); test: Primary qHTS Assay for Inhibitors of Recombinant Selenoprotein Glutathione Peroxidase 4 (GPX4) (AID 1845192; active = well fitted curve in the direction sought with a large enough effect; an effect the other way counts as inactive or inconclusive; note: nearly all actives have a fitted effect of over 65% in size)
# Summary of the method: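 Steps: GPX4 plus compound, 30 min RT; add GR/GSH/NADPH master mix; start with cumene hydroperoxide; read 340/450 nm fluorescence at 0 and 15 min. Finals were 200 nM GPX4, 1 mM GSH, 0.5 mM CHP, 0.5 mM NADPH, 100 nM GR.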
# [10] = MultiTox-Fluor Cytotoxicity Assay - LYMP1-002 - Dead Cells (AID 960; active = well fitted curve in the direction sought with a large enough effect; an effect the other way counts as inactive or inconclusive; note: potency is the fitted concentration of half-maximal effect; nearly all actives have a fitted effect of over 60% in size)
# Summary of the method: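 Readout: fluorescence at 485/520 from cell-impermeant bis-AAF-R110 cleaved by proteases leaking from damaged cells. LYMP1-002 lymphoblastoid line, 16 hr compound treatment at 37 C, concentration-response in qHTS format; Hill-equation AC50 values.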
# [11] = target: Bile acid receptor (Homo sapiens) (UniProt Q96RI1); test: qHTS assay for small molecule agonists of farnesoid X receptor signaling (AID 588527); conditions: HEK293T FXR-UAS-bla, beta-lactamase ratio, 16 h; stronger effect = higher value
# Summary of the method: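 Read-out: beta-lactamase reporter fluorescence with CCF4 substrate in GeneBLAzer FXR-UAS-bla HEK293T cells, after 16 h compound exposure at 37 C. Response scaled between DMSO basal (0%) and chenodeoxycholic acid at 100 uM (100%).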
# Phospholipid hydroperoxide glutathione peroxidase GPX4 (Homo sapiens), sequence (P36969 whole entry, looked up): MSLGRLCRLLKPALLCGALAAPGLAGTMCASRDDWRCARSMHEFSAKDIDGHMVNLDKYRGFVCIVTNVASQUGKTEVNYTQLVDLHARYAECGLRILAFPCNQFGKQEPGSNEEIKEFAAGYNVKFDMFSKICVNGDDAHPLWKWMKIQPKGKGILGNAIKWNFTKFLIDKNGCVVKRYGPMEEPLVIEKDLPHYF
# Glutathione peroxidase 1 (Homo sapiens), sequence (P07203 whole entry, looked up): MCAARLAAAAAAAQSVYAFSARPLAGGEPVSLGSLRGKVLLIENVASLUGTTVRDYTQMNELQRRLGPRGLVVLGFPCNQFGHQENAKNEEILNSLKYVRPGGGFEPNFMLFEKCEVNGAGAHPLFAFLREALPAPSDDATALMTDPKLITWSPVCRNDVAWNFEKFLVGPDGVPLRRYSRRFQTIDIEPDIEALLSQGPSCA
# Bile acid receptor (Homo sapiens), sequence (Q96RI1 whole entry, looked up): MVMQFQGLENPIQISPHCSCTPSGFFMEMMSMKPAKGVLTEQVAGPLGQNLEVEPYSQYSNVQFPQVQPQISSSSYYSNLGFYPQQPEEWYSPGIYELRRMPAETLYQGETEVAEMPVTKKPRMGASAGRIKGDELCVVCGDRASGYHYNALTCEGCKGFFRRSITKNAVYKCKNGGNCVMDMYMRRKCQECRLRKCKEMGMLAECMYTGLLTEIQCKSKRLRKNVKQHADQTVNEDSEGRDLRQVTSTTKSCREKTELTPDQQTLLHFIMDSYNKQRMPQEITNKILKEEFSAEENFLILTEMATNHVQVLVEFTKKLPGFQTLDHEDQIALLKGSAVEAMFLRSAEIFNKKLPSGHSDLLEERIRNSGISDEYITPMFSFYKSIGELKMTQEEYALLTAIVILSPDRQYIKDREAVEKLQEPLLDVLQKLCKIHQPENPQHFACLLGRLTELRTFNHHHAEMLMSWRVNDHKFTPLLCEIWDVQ
smiles,measurement,setting,value
COc1ccc2c(c1)OC(C)(C)C(c1ccccc1)C2c1ccc(OCCN2CCCC2)cc1 (stereo not given),Potency,[1],inactive
same,Potency,[2],inactive
same,Potency,[3],inactive
"CCCCCOc1ccc(-c2ccc(-c3ccc(C(=O)NC4CC(O)C(O)NC(=O)C5C(O)C(C)CN5C(=O)C(C(C)O)NC(=O)C(C(O)C(O)c5ccc(O)cc5)NC(=O)C5CC(O)CN5C(=O)C(C(C)O)NC4=O)cc3)cc2)cc1 (stereo not drawn) ({pTerphenylCO(4''-OnC5H11)}-[ξOrn(4,5-diOH)]T[Hyp][ξhTyr(βξ-OH,γξ-OH)]T[ξPro(3ξ-OH,4ξ-Me)]; lactam 1-C; configuration not given here)",Potency,[4],inactive
same,Potency,[5],11.2 µM (active)
same,Potency,[2],inactive
same,Potency,[6],inactive
CC(=O)OC1CC(OC2C(O)CC(OC3C(O)CC(OC4CCC5(C)C(CCC6C5CCC5(C)C(C7=CC(=O)OC7)CCC65O)C4)OC3C)OC2C)OC(C)C1O (stereo not given),Potency,[1],inactive
same,Potency,[5],inactive
same,"activity change, negative = inhibition",[7],-96.7%
C=CC(=O)N1CCCC(n2nc(-c3ccc(Oc4ccccc4)cc3)c3c(N)ncnc32)C1 (stereo not given),Potency,[4],inactive
same,Potency,[5],inactive
same,Potency,[2],inactive
CC(=O)O[C@H]1C[C@@H]2CC[C@@H]3[C@H](CC[C@@]4(C)[C@H]3C[C@H](N3CC[N+](C)(C)CC3)[C@@H]4OC(C)=O)[C@@]2(C)C[C@@H]1N1CC[N+](C)(C)CC1,Potency,[4],inactive
same,Potency,[5],inactive
same,Potency,[2],inactive
CN(C(=O)/C=C/c1ccoc1)[C@@H]1CC[C@@]2(O)[C@H]3Cc4ccc(O)c5c4[C@@]2(CCN3CC2CC2)[C@H]1O5,Potency,[1],inactive
same,Potency,[5],inactive
same,Potency,[2],inactive
same,Potency,[3],inactive
same,Potency,[7],inactive
same,Potency,[8],inactive
same,Potency,[9],inactive
C[C@H]1O[C@@H](O[C@H]2[C@@H](O)C[C@H](O[C@H]3[C@@H](O)C[C@H](O[C@H]4CC[C@@]5(C)[C@H](CC[C@@H]6[C@@H]5C[C@@H](O)[C@]5(C)[C@@H](C7=CC(=O)OC7)CC[C@]65O)C4)O[C@@H]3C)O[C@@H]2C)C[C@H](O)[C@@H]1O,Potency,[10],1 µM (active)
same,activation,[11],-4.19% (inactive)
same,Potency,[1],inactive
same,Potency,[5],inactive
same,"activity change, negative = inhibition",[7],-96.3% and -94.1%
Cc1cc(-c2ccc(N=Nc3ccc4c(S(=O)(=O)O)cc(S(=O)(=O)O)c(N)c4c3O)c(C)c2)ccc1N=Nc1ccc2c(S(=O)(=O)O)cc(S(=O)(=O)O)c(N)c2c1O,Potency,[1],inactive
same,Potency,[5],inactive
same,"activity change, negative = inhibition",[7],-2.58%
CC(C)N(CCCCOCC(=O)NS(C)(=O)=O)c1cnc(-c2ccccc2)c(-c2ccccc2)n1,Potency,[4],inactive
same,Potency,[5],inactive
same,Potency,[2],inactive
O=P(O)(O)OC(CO)CO,Potency,[4],inactive
same,Potency,[5],inactive
same,Potency,[2],inactive
C[C@@H](c1nc(-c2ccc(C#N)cc2)cs1)[C@](O)(Cn1cncn1)c1cc(F)ccc1F,Potency,[4],inactive
same,Potency,[5],10 µM (active)
OCCOc1ccc(/C(=C(/CCCl)c2ccccc2)c2ccccc2)cc1,Potency,[4],inactive
same,Potency,[5],inactive
same,Potency,[2],inactive
same,Potency,[6],inactive
same,Potency,[3],inactive
same,"activity change, negative = inhibition",[7],-9.9% and -6.02%

# Source: PubChem BioAssay (NCATS)
